This passage reports growth results from PubChem BioAssay (NCI).

Holding throughout (assay): NCI-60 one-dose screen, 48 h (100 = growth as untreated, 0 = no growth, -100 = all killed)
Conditions in all cases: 10 µM unless noted

In assay [1] the test system is DU-145 prostate.
The test system of assay [2] is K-562 leukemia.
Assay [3] has as its system MALME-3M melanoma.
For assay [4], the system named is MDA-MB-231 breast.
Assay [5] deals with RXF 393 renal.
Assay [6] has as its system SF-268 CNS.
In assay [7] the test system is SF-295 CNS.
Assay [8] relates to SF-539 CNS.
Assay [9] deals with UACC-257 melanoma.
For assay [10], the system named is M14 melanoma.

The panel holds about 83,000 compounds, 20% with a hit somewhere; the sample as a whole holds those more often.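 A percent growth of 40 corresponds to 60% growth inhibition; 0 means no net growth; -100 means all cells died. Active threshold: below 10.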 A number with no mark means an inactive call. Active and inactive are the calls of the source.

Consider `O=C(Nc1ccc(F)cc1)c1ccc(C(=O)Nc2ccc(F)cc2)cc1`, for which the growth in assay [1] was 112%; in assay [2] it was 98.7%; in assay [3], 101%; in assay [4] it was 102%; in [5], 105%; in [6] it was 107%. For the same molecule, the growth was 91.1% in [7], 89.9% in assay [8], 101% in assay [9] and 105% in [10].

Take `COc1cc(-c2ccc3cc(OC)c(OC)c(OC)c3c2)cc(OC)c1OC`: the growth in assay [1] is 95.9%; in assay [2], 24.9%; in assay [3] it was 68.1%; in [4], 65.4%; in [5] it was 71.4%; in [6] it was 77.4%. Moreover, the growth was 43.8% in assay [7], 79.3% in [8], 75.3% in assay [9] and 51.4% in assay [10].

On to `CCOc1ccc(-c2cnnn2-c2nonc2-n2cccc2)cc1`, for which the growth is -9.36% (active) in assay [1]; 5.54% (active) in assay [2]; 52.6% in assay [3]; 4.16% (active) in assay [4]; -30.1% (active) in assay [5]; 50.7% in assay [6]. In addition, the growth was 8.24% (active) in assay [7], -19.5% (active) in assay [8], 65% in assay [9] and 9.7% (active) in assay [10].

As to `Clc1cccc(Cl)c1Nc1ccc2nnc(-c3ccncc3)n2n1`, the growth in assay [1] was 111%; in [2], 57.1%; in [3], 98.2%; in assay [4], 114%; in [5] it was 109%; in assay [6], 107%. In addition, the growth was 96% in [7], 95.7% in assay [8], 97.8% in [9] and 99.1% in assay [10].

As for `C[C@]1(CO)C[C@@H](O)C[C@]2(C)[C@@H]1CC[C@@]13C[C@@H]4[C@@H](C[C@H]12)[C@]4(C)C3`, the growth is 111% in assay [1]; 101% in assay [2]; 94.4% in assay [3]; 98% in assay [4]; 119% in assay [5]; 100% in [6]. In addition, the growth in [7] is 104%; in [8], 99.4%; in [9], 106%; in assay [10] it was 94.8%.

On to `CCOC(=O)c1cn2c3c(cc(F)cc3c1=O)C(CC)c1ccccc1C2` (stereo not given), for which the growth in assay [1] is 104%; in [2], 78.1%; in [3] it was 90.8%; in assay [4], 104%; in [5] it was 118%; in [6], 96.8%. Further, the growth in [7] is 91.5%; in assay [8], 97.5%; in assay [9], 96.3%; in assay [10], 114%.

`O=C1c2ccccc2-c2cn(Cc3ccccc3)c3cccc(c23)C1c1cccnc1` (stereo not given): the growth was 60.7% in assay [1]; 26.8% in assay [2]; 38.9% in assay [3]; 52.4% in assay [4]; 57.9% in [5]; 58% in assay [6]. The growth was 25.9% in assay [7], 54.7% in [8], 55% in [9] and 48.4% in assay [10].

`CC1CCCCN1S(=O)(=O)c1ccc(CN=C=S)cc1` (stereo not given): the growth in [1] was 63.8%; in [2] it was 9.18% (active); in assay [3], 87.1%; in assay [4], 51.1%; in assay [5], 51.9%; in assay [6] it was 91.1%. Moreover, the growth in assay [7] was 99.6%; in assay [8], 78.3%; in [9], 79.9%; in assay [10], 42%.

For `CCCN1CCN(c2ccc3nc(-c4ccc5nc(-c6ccc(C(F)(F)F)cc6)[nH]c5c4)[nH]c3c2)CC1`, the growth in assay [1] is -95.3% (active); in [2], -51.4% (active); in assay [3], -64.7% (active); in [4] it was -86.9% (active); in [5], -70.4% (active); in [6] it was -70.2% (active). For the same molecule, the growth in [7] is -58.4% (active); in assay [8], -94.6% (active); in assay [9], 96.5%; in assay [10], -59% (active).

`O=c1c2c(=NCCN3CCCC3)cc3c(=O)n(CCCN4CCOCC4)c(=O)c4c(-c5ccc(CN6CCCC6)cc5)cc(c(O)n1CCCN1CCOCC1)c2c4-3`: the growth in [1] was -26.7% (active); in assay [2], -21.1% (active); in [3] it was -70.1% (active); in [4], -46.6% (active); in [5], -79.4% (active); in assay [6], -33.1% (active). In addition, the growth in [7] was -12.5% (active); in [8] it was -78.8% (active); in [9], -27.1% (active); in [10], -78.7% (active).

For the molecule `COC(=O)c1c2c(c(C)[n+]([O-])c1C)C(=O)C=C(NCc1cccc(OC)c1)C2=O`, the growth is -99.1% (active) in [1]; -23.6% (active) in assay [2]; -98.9% (active) in [3]; -17.4% (active) in assay [4]; -46.7% (active) in assay [5]; -16.1% (active) in assay [6]. The growth was -97.5% (active) in assay [7], -92.3% (active) in assay [8], -87.1% (active) in assay [9] and -83.4% (active) in assay [10].

As to `c1ccc2cc(-c3n(Cc4ccc5ccccc5n4)c4ccccc4[n+]3Cc3ccc4ccccc4n3)ccc2c1`, the growth in assay [1] is 13.3%; in assay [2], -6.05% (active); in assay [3], -32.9% (active); in assay [4] it was -21% (active); in assay [5] it was -18.8% (active); in assay [6], -3.09% (active). Also, the growth was -13.7% (active) in [7], 0.28% (active) in [8], -14.2% (active) in [9] and -8.82% (active) in assay [10].

As for `O=C(NCc1cccnc1)c1ccc([N+](=O)[O-])o1`, the growth was -67.6% (active) in assay [1]; 22.1% in assay [2]; -61% (active) in assay [3]; 107% in assay [4]; -9.05% (active) in assay [5]; 33% in assay [6]. For the same molecule, the growth in assay [7] is 20.8%; in assay [8], -30.9% (active); in assay [9], -7.66% (active); in assay [10], -81.2% (active).

Regarding `Nc1nc(N)c(C=Nc2ccc(Br)cc2)c(Nc2ccc(Br)cc2)n1`, the growth in assay [1] is 107%; in assay [2] it was 92.2%; in [3], 119%; in [4], 86.1%; in assay [5] it was 78.9%; in [6] it was 81%. In addition, the growth in assay [7] was 83.5%; in assay [8], 101%; in assay [9], 83.1%; in [10], 97.2%.
